The whole screen tested about 280,000 compounds, of which about 50 (0.02%) were called active. Cut-off read from the data, not from the text of the source: active = activation above about 50% (passing the limit was not always enough); inactive = the rest. Shown is part of a subset that was picked to be rich in actives. Potency and affinity values are given separately.
Molecular target: Kappa-type opioid receptor (Homo sapiens) (UniProt P41145)
Test: kappa opioid receptor activators – cell-based, luminescence, uHTS, primary screen (AID 1777)
Conditions: KOR beta-arrestin recruitment, at 10 µM, hits give high values

Kappa-type opioid receptor (Homo sapiens), sequence (P41145 whole entry, looked up): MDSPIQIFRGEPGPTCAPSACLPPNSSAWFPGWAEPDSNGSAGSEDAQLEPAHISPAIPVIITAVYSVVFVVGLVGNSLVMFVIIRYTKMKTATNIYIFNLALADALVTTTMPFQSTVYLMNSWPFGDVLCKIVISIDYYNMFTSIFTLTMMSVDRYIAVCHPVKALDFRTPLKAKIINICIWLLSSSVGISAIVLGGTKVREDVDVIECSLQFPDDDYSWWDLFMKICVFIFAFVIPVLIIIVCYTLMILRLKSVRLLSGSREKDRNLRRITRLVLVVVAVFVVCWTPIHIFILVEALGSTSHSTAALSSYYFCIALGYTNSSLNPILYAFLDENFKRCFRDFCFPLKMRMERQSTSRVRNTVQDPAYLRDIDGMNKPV

activation, inactive:
O=C1C2ON(c3ccccc3)C(c3cccnc3)C2C(=O)N1c1ccccc1 (stereo unspecified) -3.9%
O=C(CN1C(=O)COc2ccccc21)N(Cc1ccc2c(c1)OCO2)CC1CCCO1 (stereo unspecified) 72.1%
O=c1cc(N2CCN(c3ccccc3)CC2)[nH]c(=O)n1Cc1ccc(F)cc1 -5.2%
O=C(NCC1CCCO1)C1CCCN(S(=O)(=O)c2ccc(Br)cc2)C1 (stereo unspecified) 0.4%
CC1=CC(C)(C)N(C)C(=O)N1c1ccc(Cl)cc1 7.6%
CC(=O)N(Cc1ccco1)C1(C(=O)NC2CCCC2)CCCCC1 -1%
Cc1cc(C(=O)CSc2nncn2C)c(C)n1-c1ccccc1 -2.9%
C(=C\c1ccccc1)/CNCC1CCCO1 (stereo unspecified) 2%
CCC(c1nnnn1C1CCCC1)N(Cc1cccs1)Cc1cc2cc(C)ccc2[nH]c1=O (stereo unspecified) 3.2%
COc1ccc(C(=O)CSc2nnc(-c3ccc(C)cc3)o2)cc1 -0.9%
C(=C\c1ccccc1)/CSc1nnc(-c2ccccc2)n1Cc1ccco1 3.8%
CCCCCCCCCCCCOC1OC(CO)C(O)C(O)C1NC(C)=O (stereo unspecified) -0.9%
CCC(C)(C(=O)NC1CCCCC1)N(Cc1cccs1)C(=O)Cc1cccs1 (stereo unspecified) 3.8%
C=CCSc1nc(C)c(CCC(C)C)c(=O)[nH]1 -2.2%
O=C(N/N=C/c1c[nH]c2ccc(Br)cc12)c1ccccn1 4.6%
Cc1oc(-c2ccccc2F)nc1CS(=O)CC(=O)NC1CC1 (stereo unspecified) 0.9%
Cc1ccc(N2C(=O)C(c3c(C)[nH]n(-c4ccccc4)c3=O)(C(F)(F)F)C3=C2CC(C)(C)CC3=O)cc1 (stereo unspecified) -2.8%
CCC(=O)Nc1c2c(nn1-c1cccc(Cl)c1)CS(=O)(=O)C2 -8.6%
OCCNCc1ccc(OCc2ccc(Cl)cc2Cl)cc1 -6.2%
CCN1CCc2c(sc(NC(=O)c3cc4ccccc4cc3OC)c2C(N)=O)C1 0.1%
O=C(c1ccc(=O)[nH]c1)N(Cc1cccs1)C1(C(=O)NC2CCCC2)CCCCC1 5.3%
O=c1[nH]cc(S(=O)(=O)NCc2ccccc2)c(=O)[nH]1 -1.3%
O=C(Cc1ccc([N+](=O)[O-])cc1)N/N=C/c1ccccc1F -4.4%
CCN(C(=O)COC(=O)C1CCN(S(=O)(=O)c2c(Cl)cccc2Cl)CC1)C1CCCCC1 -3.1%
O=C(c1cnccn1)N(Cc1ccco1)C1(C(=O)NC2CCCC2)CCCCC1 -9%
Cc1ccc(S(=O)(=O)Nc2ccccc2C(=O)Nc2nc(-c3ccc(F)cc3)cs2)cc1 13%
Cc1cccc(C)c1NC(=O)C1(N(Cc2ccco2)C(=O)Cn2nnnc2N)CCCCC1 -0.3%
Cc1ccc(-n2nnc3c(=O)n(CC(=O)c4ccccc4)cnc32)cc1 4.2%
COc1ccc(-n2c(C)cc(C(=O)COc3ccc(-n4cnnn4)cc3)c2C)cc1 3.1%
CCC(C)(C(=O)NC1CCCC1)N(Cc1cccs1)C(C)=O (stereo unspecified) -2.2%
Cn1c(=O)c2c([nH]c(OCc3ccc(Cl)cc3Cl)[n+]2Cc2ccc(F)cc2)n(C)c1=O 6.8%
CCn1c(=O)c(-c2cc(=O)[nH][nH]2)c(O)c2ccccc21 2.3%
COc1ccc(N=C2SCC(=O)N2CCc2ccc(OC)c(OC)c2)cc1 23.1%
Cc1nc(C)c(NC(=O)OC(C)C)cc1NC(=O)OC(C)C -4.7%
CCCn1c(-c2cccs2)nc2nc3ccccc3nc21 13.8%
O=C1CN(CC(=O)N2CCCCC2)c2ccccc2O1 -1.4%
CCC(C)(C(=O)NC1CCCCC1)N(Cc1cccs1)C(=O)c1ccc(=O)[nH]c1 (stereo unspecified) -6.4%
CCOc1ccc(-n2c(=O)c3sccc3n(CC(=O)NCC3CCCO3)c2=O)cc1 (stereo unspecified) -4.3%
CCCCN(Cc1cc2cc(OC)ccc2[nH]c1=O)C(=O)c1ccccn1 40.3%
Cn1c(=O)c(=O)n(C)c2cc(S(=O)(=O)N3CCCC3C(=O)NCc3cccs3)ccc21 (stereo unspecified) 1%
O=C(CSc1nnc(CNC(=O)c2c(F)cccc2F)o1)c1ccccc1 4.5%
CNC(=S)N(CCc1c(C)[nH]c2ccc(Cl)cc12)Cc1cccnc1 -1%
Cc1ccc(S(=O)(=O)N2CCN(CC(=O)N/N=C/C=C/c3ccccc3)CC2)cc1 0.3%
Cc1cccc(C)c1NC(=O)C1(N(C(=O)c2ccccn2)c2ccc(O)cc2)CCCCC1 -0.3%
CCCn1c(C(CO)Nc2nc(-c3cccc(Br)c3)cs2)nc2ccccc21 (stereo unspecified) 2.4%
CCCN(Cc1cc2cc(C)ccc2[nH]c1=O)C(=O)c1ccccn1 9.9%
CCc1ccccc1OCC(=O)N(CC)CC(=O)NCc1ccc(F)cc1 -3%
Nc1ccc(C2(c3ccc(N)cc3)OC(=O)c3ccccc32)cc1 -7.1%
Cc1cc(C)cc(C(=O)NCC(=O)OCC(=O)N2CCN(S(=O)(=O)c3ccc4ccccc4c3)CC2)c1 -0.4%
CC1CCCN(C(=S)Nc2ccc(S(=O)(=O)N3CCCCC3)cc2)C1 (stereo unspecified) -0.4%
COc1ccccc1NC(=O)CSc1nnc(-c2ccccn2)n1Cc1ccco1 17.1%
CCN(CC)S(=O)(=O)c1ccc(-c2nnc(SCC(=O)c3ccc(OC)cc3)o2)cc1 3.1%
COCC(=O)N(Cc1cc2ccccc2[nH]c1=O)c1ccc(OC)cc1 9.6%
Cc1ccc(C)c2[nH]c(=O)c(CN(Cc3ccc4c(c3)OCO4)Cc3nnnn3Cc3ccco3)cc12 10.8%
COc1ccc(CN(CC2CCCO2)C(=O)CN2C(=O)C(C)Oc3ccc(C)cc32)cc1OC (stereo unspecified) 50.9%
CC(Sc1nnc(COc2ccccc2)n1Cc1ccccc1)C(=O)O (stereo unspecified) 1.6%
COc1cccc(CN2CC(C(=O)N(C)Cc3nc(C)cs3)CCC2=O)c1 (stereo unspecified) -2.2%
CCC(C)(C(=O)NC1CCCC1)N(Cc1ccco1)C(=O)c1ccc2c(c1)OCO2 (stereo unspecified) 10.3%
CCC(C)(C(=O)NC1CCCC1)N(C(=O)c1cnccn1)c1ccccc1 (stereo unspecified) -12.3%
Cc1ccc(C(=O)NC(=S)Nc2cccc(NC(=O)c3ccccc3Cl)c2)cc1[N+](=O)[O-] 1.9%
CC(=O)Nc1nc(SCC(=O)NCC2CCCO2)[nH]c(=O)c1NC(=O)c1cccs1 (stereo unspecified) -4.2%
CCOC(=O)CSc1nnc2n(Cc3ccccc3)c(=O)c3c4c(sc3n12)CCC4 -9.3%
CN(C)/C=C/C(=O)c1cccc(C(F)(F)F)c1 2.5%

activation, active:
O=C(CSc1nc2ccc([N+](=O)[O-])cc2s1)c1ccc2ccccc2c1 57.8%
CCn1c(=O)c(C2=NS(=O)(=O)c3ccccc3N2)c(O)c2ccccc21 54.2%
CCCSc1nnc2n(Cc3ccccc3)c(=O)c3c4c(sc3n12)CCC4 69.7%

Source: PubChem BioAssay AID1777 (Sanford-Burnham Center for Chemical Genomics, 2009)
